Laboratory results from PubChem BioAssay (Tox21).
Inconclusive results are not listed. Values without a mark were called inactive. Calls come from the whole dose curve; as a rule, active = well fitted cell-killing curve with a large enough effect in the repeat runs; inconclusive = weak or mixed curves, or effect the other way; inactive = flat fitted curve, though single readings scatter.

test: qHTS RealTime-Glo MT Cell Viability Assay in HEK293 cells - 16 hour (AID 1224872); details: RealTime-Glo luminescence; series mostly up to 76.8 µM; activity change, negative = cytotoxicity: at the top concentration; note: top concentration of the series differs between compounds; nearly all actives have a fitted effect of over 50% in size
Procedure, shortened: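 Cells + reagent dispensed (600 cells/well, HEK293) → 5 h at 37 C/5% CO2 → 23 nL compound in DMSO pinned → 40 h at 37 C → luminescence read at 0, 8, 16, 24, 32, 40 h.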
% is set by controls: 0 for no effect and ±100 for the full control effect.

Compared with `c1ccc(CCc2ccccc2)cc1`, `CCOC(=O)C1=NOC(c2ccccc2)(c2ccccc2)C1` is higher in “activity change, negative = cytotoxicity” value: -17.6% for the first, 0.128% for the second.

First: CC1OC1C1CCC2(C)OC2C1 (configuration not stated)
Second: C1CCC2=NCCCN2CC1
The “activity change, negative = cytotoxicity” value of the first is lower: -0.718% for the first, 12.1% for the second.

First: CC(C)CC(C)(N)C#N (configuration not stated)
Second: CNCCO
The “activity change, negative = cytotoxicity” value of the first is lower: 8.05% for the first, 23.7% for the second.

First: COc1ccnc(CS(=O)c2nc3cc(OC(F)F)ccc3[nH]2)c1OC (configuration not stated)
Second: CC(=O)c1ccc2ccccc2c1
The “activity change, negative = cytotoxicity” value of the first is lower: -19.5% for the first, 18.1% for the second.

Going from `CCCCCCCCCC[N+](C)(C)[O-]` to `CCCn1cc[n+](C)c1C`, the “activity change, negative = cytotoxicity” value rises from -7.57% to 0.615%.

Going from `CCOc1ccccc1OCC` to `C=C(C)C(=O)OCCOCCOCCOCCOC(=O)C(=C)C`, the “activity change, negative = cytotoxicity” value falls from 12.2% to 4.52%.

Going from `NC(CCC(=O)O)C(=O)O` (configuration not stated) to `O=C1CCCCCCCCCCCCCCO1`, the “activity change, negative = cytotoxicity” value falls from 15.1% to 1.95%.

First: NCCCC[C@H](N[C@@H](CCc1ccccc1)C(=O)O)C(=O)N1CCC[C@H]1C(=O)O
Second: CCCCS(=O)(=O)N[C@@H](Cc1ccc(OCCCCC2CCNCC2)cc1)C(=O)O
The “activity change, negative = cytotoxicity” value of the first is lower: 1.38% [at 35.3 µM] for the first, 3.42% [at 35.3 µM] for the second.

Compared with `Cc1cccc(C)c1NC(=O)CC12CCCN1CCC2`, `O=C(O)c1cn(C2CC2)c2cc(N3CCNCC3)c(F)cc2c1=O` is higher in “activity change, negative = cytotoxicity” value: 2.51% [at 35.3 µM] for the first, 5.8% [at 35.3 µM] for the second.

Compared with `CC[N+](CC)(CC)CCOc1cccc(OCC[N+](CC)(CC)CC)c1OCC[N+](CC)(CC)CC`, `C[N+](C)(CCOc1ccccc1)Cc1cccs1` is lower in “activity change, negative = cytotoxicity” value: 0.939% [at 35.3 µM] for the first, 0.0731% [at 35.3 µM] for the second.

With `CCN[C@H]1C[C@H](C)S(=O)(=O)c2sc(S(N)(=O)=O)cc21` the “activity change, negative = cytotoxicity” value was 0.113% [at 35.3 µM].

With `CCN[C@@H]1C[C@H](N)[C@@H](OC2OC(CN)=CCC2N)[C@H](O)[C@H]1O[C@H]1OC[C@](C)(O)[C@H](NC)[C@H]1O` (some centres not stated) the activity change, negative = cytotoxicity was 1.34% [at 0.29 µM].
